# Source: article PMC7862700, “An all-to-all approach to the identification of sequence-specific readers for epigenetic DNA modifications on cytosine”
# Assays:
# Assay in all cases: DAPPL (digital affinity profiling via proximity ligation, sequencing); 10 mM Tris-HCl pH 7.5, 50 mM NaCl, 1 mM DTT, 4% glycerol, room temperature, 30 min; GST-TFs on glutathione beads, 16-mer random dsDNA library, 0.1% formaldehyde crosslink after washing; high values mean tight binding
# [1] = molecular target: T1, FLI1 (Homo sapiens, UniProt Q01543 1-452); settings: protein: recombinant; tags: N-terminal GST; dsDNA, one strand shown
# T1 sequence: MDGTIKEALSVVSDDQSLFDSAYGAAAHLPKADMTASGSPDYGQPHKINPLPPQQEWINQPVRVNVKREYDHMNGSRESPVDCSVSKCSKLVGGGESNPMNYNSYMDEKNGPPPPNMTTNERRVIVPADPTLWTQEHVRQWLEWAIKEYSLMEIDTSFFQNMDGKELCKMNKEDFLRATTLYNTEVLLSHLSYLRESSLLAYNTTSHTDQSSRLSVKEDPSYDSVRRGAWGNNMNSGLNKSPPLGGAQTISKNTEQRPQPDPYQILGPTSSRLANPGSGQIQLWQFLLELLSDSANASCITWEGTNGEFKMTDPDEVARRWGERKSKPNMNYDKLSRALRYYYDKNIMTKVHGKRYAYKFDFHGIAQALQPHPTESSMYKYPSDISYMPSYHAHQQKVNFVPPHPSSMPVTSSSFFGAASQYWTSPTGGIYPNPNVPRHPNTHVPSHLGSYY
# How it was run: (§1)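 GST fusions of human transcription factors were expressed in yeast and captured with glutathione beads. Once given DNA barcodes and pooled alongside a tag-only sample, they were incubated for 30 min at room temperature with 200 nmole of a random double-stranded 16-mer DNA library in Tris/NaCl/DTT/glycerol buffer, then washed, crosslinked (0.1% formaldehyde), proximity-ligated, PCR-amplified and sequenced on an Illumina NextSeq500. The binding signal of each hexamer is its read frequency for a factor divided by its frequency for the tag-only sample.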
# [2] = molecular target: T2, ELK1 (Homo sapiens, UniProt P19419 1-428); settings: protein: recombinant; tags: N-terminal GST; dsDNA, one strand shown
# T2 sequence: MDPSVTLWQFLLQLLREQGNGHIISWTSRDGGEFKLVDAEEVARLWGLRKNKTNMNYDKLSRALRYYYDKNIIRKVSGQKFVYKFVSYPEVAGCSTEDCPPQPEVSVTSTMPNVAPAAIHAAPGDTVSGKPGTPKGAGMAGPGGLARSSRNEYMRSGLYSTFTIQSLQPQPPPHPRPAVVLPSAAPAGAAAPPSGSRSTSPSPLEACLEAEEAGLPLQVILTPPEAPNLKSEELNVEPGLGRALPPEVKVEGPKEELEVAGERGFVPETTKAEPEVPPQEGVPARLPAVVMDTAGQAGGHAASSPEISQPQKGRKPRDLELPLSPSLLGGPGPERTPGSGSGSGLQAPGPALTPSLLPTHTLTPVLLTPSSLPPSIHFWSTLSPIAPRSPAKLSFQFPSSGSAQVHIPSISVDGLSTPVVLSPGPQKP
# How it was run: as §1
# [3] = molecular target: T3, GABPA (Homo sapiens, UniProt Q06546 1-454); settings: protein: recombinant; tags: N-terminal GST; dsDNA, one strand shown
# T3 sequence: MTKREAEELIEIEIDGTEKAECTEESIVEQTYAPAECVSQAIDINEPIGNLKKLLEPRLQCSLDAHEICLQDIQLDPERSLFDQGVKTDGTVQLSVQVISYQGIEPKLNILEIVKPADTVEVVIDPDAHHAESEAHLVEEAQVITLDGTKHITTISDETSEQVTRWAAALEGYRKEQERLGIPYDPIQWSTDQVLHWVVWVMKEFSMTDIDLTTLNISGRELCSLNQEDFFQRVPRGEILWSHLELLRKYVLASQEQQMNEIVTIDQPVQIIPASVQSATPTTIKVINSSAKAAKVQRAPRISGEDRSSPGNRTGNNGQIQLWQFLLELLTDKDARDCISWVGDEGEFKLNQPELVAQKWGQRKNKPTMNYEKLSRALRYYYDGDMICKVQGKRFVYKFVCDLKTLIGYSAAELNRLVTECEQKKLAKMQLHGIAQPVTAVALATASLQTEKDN
# How it was run: as §1
# [4] = molecular target: T4, ERG (Homo sapiens, UniProt P11308 1-479); settings: protein: recombinant; tags: N-terminal GST; dsDNA, one strand shown
# T4 sequence: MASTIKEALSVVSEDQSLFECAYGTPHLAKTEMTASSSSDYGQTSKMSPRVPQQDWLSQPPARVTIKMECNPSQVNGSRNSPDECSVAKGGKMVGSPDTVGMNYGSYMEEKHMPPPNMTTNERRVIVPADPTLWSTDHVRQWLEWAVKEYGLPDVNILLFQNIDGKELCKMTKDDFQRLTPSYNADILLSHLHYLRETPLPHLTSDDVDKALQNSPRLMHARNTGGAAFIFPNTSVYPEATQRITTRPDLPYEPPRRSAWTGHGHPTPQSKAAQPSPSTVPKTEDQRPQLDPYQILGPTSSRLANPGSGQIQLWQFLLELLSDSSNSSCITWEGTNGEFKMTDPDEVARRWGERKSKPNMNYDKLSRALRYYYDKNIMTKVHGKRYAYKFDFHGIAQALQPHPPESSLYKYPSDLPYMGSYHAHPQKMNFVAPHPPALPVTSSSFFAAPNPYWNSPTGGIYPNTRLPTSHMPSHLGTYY
# How it was run: as §1
# [5] = molecular target: ELF1 (Homo sapiens, UniProt P32519 1-619); settings: protein: recombinant; tags: N-terminal GST; dsDNA, one strand shown
# How it was run: as §1
# [6] = molecular target: T5, EHF (Homo sapiens, UniProt Q9NZC4 1-300); settings: protein: recombinant; tags: N-terminal GST; dsDNA, one strand shown
# T5 sequence: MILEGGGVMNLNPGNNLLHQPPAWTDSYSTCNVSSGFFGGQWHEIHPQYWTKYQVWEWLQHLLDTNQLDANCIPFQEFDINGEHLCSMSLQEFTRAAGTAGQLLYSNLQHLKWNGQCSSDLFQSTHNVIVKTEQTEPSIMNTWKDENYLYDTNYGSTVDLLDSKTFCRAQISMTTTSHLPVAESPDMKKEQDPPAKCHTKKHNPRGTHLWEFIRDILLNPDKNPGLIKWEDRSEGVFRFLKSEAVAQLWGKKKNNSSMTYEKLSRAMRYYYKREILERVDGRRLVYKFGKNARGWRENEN
# How it was run: as §1
# [7] = molecular target: SPI1 (Homo sapiens, UniProt P17947 1-270); settings: protein: recombinant; tags: N-terminal GST; dsDNA, one strand shown
# How it was run: as §1
# [8] = molecular target: SPIB (Homo sapiens, UniProt Q01892 1-262); settings: protein: recombinant; tags: N-terminal GST; dsDNA, one strand shown
# How it was run: as §1
# [9] = molecular target: T6, ELK3 (Homo sapiens, UniProt P41970 1-407); settings: protein: recombinant; tags: N-terminal GST; dsDNA, one strand shown
# T6 sequence: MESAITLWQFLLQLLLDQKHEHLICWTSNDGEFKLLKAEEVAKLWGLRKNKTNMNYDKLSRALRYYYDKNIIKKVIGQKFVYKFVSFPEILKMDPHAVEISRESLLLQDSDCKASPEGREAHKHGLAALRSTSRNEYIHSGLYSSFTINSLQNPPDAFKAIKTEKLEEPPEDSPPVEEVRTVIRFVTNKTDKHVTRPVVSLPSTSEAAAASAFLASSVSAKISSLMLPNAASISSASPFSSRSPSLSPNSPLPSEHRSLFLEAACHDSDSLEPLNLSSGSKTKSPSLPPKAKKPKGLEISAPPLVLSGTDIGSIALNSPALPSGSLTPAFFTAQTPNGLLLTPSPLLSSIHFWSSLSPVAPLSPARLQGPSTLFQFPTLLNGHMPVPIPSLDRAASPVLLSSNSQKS
# How it was run: as §1
# [10] = molecular target: T7, FEV (Homo sapiens, UniProt Q99581 1-238); settings: protein: recombinant; tags: N-terminal GST; dsDNA, one strand shown
# T7 sequence: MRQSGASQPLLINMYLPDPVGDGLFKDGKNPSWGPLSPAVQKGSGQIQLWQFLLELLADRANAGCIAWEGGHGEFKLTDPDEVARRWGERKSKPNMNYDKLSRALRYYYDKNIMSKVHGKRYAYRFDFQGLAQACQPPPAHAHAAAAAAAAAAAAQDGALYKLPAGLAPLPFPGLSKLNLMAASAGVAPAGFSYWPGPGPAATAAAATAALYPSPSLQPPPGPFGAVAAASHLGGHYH
# How it was run: as §1
# [11] = molecular target: ETV5 (Homo sapiens, UniProt P41161 1-510); settings: protein: recombinant; tags: N-terminal GST; dsDNA, one strand shown
# How it was run: as §1
# [12] = molecular target: HSF1 (Homo sapiens, UniProt Q00613 1-529); settings: protein: recombinant; tags: N-terminal GST; chain copies: 3; dsDNA, one strand shown
# How it was run: as §1
# [13] = molecular target: T8, SPIC (Homo sapiens, UniProt Q8N5J4 1-248); settings: protein: recombinant; tags: N-terminal GST; dsDNA, one strand shown
# T8 sequence: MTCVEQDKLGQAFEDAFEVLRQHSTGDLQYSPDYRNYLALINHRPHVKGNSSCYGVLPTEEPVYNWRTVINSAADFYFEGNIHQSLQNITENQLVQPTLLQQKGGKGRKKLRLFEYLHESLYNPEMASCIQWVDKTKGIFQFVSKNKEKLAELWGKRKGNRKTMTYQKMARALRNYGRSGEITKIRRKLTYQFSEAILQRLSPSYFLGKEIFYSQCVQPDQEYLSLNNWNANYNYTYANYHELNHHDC
# How it was run: as §1
# [14] = molecular target: ELF4 (Homo sapiens, UniProt Q99607 1-663); settings: protein: recombinant; tags: N-terminal GST; dsDNA, one strand shown
# How it was run: as §1
# [15] = molecular target: T9, ELK4 (Homo sapiens, UniProt P28324-2 1-405); settings: protein: recombinant; tags: N-terminal GST; dsDNA, one strand shown
# T9 sequence: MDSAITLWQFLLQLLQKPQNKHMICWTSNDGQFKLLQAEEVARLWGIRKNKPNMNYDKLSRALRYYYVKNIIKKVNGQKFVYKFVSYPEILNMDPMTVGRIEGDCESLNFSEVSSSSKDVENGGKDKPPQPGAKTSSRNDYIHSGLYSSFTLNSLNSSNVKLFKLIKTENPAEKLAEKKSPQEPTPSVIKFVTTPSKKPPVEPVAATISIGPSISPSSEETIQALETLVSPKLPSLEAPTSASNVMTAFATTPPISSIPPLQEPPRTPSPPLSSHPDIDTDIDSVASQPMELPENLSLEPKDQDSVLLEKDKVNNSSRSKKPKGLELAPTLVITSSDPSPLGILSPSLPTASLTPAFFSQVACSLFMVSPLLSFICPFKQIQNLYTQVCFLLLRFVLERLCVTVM
# How it was run: as §1
# [16] = molecular target: T10, ETV2 (Homo sapiens, UniProt O00321 1-342); settings: protein: recombinant; tags: N-terminal GST; dsDNA, one strand shown
# T10 sequence: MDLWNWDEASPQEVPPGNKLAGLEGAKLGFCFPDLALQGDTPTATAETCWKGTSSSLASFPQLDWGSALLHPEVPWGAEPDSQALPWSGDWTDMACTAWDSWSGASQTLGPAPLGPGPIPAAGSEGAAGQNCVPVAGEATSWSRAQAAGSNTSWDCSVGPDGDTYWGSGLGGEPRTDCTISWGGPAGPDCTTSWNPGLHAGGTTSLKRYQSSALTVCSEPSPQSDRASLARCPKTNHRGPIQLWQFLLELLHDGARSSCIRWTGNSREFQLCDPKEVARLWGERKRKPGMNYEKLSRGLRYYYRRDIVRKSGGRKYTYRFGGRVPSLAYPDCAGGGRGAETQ
# How it was run: as §1
# [17] = molecular target: T11, ELF3 (Homo sapiens, UniProt P78545 1-371); settings: protein: recombinant; tags: N-terminal GST; dsDNA, one strand shown
# T11 sequence: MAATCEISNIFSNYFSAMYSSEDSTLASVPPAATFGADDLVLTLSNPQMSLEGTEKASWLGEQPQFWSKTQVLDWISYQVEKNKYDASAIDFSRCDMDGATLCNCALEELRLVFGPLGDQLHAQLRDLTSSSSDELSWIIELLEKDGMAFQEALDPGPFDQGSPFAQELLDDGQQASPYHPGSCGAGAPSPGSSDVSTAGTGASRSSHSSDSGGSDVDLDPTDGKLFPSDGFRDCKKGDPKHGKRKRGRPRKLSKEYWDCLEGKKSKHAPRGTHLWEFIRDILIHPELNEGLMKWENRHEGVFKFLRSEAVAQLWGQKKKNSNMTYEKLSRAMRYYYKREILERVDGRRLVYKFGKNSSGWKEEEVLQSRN
# How it was run: as §1
# [18] = molecular target: CRX (Homo sapiens, UniProt O43186 1-299); settings: protein: recombinant; tags: N-terminal GST; dsDNA, one strand shown
# How it was run: as §1
# [19] = molecular target: ETV1 (Homo sapiens, UniProt P50549 1-477); settings: protein: recombinant; tags: N-terminal GST; dsDNA, one strand shown
# How it was run: as §1
# Chain of ELF4 (Q99607 whole entry): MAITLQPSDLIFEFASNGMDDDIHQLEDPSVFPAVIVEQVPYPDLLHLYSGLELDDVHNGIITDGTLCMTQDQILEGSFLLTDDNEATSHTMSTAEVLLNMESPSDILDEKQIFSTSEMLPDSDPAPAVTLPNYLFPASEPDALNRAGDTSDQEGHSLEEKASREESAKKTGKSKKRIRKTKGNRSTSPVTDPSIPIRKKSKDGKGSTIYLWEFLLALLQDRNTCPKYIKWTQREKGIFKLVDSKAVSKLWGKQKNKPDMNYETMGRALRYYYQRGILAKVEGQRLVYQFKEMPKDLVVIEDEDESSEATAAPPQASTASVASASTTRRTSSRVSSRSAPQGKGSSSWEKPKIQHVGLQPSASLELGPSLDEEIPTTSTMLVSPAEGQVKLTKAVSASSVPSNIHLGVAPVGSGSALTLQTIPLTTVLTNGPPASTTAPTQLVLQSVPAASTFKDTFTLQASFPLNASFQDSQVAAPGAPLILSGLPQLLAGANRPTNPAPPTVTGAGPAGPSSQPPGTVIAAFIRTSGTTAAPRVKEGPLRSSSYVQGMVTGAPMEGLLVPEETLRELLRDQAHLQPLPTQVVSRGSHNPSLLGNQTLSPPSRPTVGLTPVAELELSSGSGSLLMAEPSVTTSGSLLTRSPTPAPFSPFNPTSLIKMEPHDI
# Chain of CRX (O43186 whole entry): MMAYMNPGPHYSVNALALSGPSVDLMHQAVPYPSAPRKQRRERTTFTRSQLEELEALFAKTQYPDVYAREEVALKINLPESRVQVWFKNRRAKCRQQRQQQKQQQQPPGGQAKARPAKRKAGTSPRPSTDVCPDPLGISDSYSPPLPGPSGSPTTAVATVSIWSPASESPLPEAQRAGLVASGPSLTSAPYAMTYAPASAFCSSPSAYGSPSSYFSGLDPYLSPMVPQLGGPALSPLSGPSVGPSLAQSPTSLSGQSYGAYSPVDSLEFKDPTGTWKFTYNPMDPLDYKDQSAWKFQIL
# Chain of ETV5 (P41161 whole entry): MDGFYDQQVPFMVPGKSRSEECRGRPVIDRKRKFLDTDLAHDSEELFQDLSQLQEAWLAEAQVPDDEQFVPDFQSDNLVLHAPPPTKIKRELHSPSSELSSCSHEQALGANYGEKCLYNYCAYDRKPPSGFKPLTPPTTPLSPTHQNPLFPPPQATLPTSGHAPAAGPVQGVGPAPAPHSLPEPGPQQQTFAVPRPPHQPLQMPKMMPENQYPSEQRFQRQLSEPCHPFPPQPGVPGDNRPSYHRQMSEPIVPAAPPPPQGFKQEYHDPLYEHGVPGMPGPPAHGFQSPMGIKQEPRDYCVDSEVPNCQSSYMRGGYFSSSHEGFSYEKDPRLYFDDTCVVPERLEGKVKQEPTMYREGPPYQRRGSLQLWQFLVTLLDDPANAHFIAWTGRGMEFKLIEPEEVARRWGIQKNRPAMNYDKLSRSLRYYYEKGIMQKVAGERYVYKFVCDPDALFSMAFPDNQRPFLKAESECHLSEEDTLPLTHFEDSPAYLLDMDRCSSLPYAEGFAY
# Chain of HSF1 (Q00613 whole entry): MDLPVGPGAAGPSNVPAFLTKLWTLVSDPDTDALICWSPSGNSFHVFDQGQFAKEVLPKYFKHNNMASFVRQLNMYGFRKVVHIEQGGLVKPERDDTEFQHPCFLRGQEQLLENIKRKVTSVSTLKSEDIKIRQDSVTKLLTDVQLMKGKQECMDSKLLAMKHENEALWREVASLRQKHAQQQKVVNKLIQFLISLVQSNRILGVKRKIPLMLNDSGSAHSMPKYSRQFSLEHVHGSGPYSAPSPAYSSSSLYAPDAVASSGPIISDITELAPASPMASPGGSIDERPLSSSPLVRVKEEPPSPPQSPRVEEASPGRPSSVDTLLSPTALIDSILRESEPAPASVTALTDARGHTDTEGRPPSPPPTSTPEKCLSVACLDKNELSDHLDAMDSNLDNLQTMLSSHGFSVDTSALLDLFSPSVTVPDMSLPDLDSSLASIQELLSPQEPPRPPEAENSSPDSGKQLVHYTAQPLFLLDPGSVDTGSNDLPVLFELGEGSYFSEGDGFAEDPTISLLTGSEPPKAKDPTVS
# Chain of ETV1 (P50549 whole entry): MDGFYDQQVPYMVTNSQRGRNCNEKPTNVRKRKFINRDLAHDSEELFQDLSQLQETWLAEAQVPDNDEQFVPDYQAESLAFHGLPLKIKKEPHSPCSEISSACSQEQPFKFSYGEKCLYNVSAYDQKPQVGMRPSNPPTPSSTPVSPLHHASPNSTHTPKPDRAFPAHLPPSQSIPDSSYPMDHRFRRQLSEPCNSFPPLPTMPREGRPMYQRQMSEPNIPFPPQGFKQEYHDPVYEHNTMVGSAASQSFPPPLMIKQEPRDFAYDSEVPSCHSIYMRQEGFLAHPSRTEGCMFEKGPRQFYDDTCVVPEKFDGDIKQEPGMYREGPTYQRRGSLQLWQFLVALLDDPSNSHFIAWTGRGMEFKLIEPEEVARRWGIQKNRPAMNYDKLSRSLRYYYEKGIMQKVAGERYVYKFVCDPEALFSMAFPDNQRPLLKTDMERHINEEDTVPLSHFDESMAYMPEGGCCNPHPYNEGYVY
# Chain of SPIB (Q01892 whole entry): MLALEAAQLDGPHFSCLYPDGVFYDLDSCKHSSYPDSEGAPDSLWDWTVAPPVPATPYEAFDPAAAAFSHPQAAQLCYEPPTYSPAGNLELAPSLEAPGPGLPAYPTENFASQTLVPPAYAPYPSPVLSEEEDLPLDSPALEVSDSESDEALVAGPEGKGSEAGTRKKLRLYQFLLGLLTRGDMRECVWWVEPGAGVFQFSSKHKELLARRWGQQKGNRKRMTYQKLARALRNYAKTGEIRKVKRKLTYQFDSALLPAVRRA
# Chain of ELF1 (P32519 whole entry): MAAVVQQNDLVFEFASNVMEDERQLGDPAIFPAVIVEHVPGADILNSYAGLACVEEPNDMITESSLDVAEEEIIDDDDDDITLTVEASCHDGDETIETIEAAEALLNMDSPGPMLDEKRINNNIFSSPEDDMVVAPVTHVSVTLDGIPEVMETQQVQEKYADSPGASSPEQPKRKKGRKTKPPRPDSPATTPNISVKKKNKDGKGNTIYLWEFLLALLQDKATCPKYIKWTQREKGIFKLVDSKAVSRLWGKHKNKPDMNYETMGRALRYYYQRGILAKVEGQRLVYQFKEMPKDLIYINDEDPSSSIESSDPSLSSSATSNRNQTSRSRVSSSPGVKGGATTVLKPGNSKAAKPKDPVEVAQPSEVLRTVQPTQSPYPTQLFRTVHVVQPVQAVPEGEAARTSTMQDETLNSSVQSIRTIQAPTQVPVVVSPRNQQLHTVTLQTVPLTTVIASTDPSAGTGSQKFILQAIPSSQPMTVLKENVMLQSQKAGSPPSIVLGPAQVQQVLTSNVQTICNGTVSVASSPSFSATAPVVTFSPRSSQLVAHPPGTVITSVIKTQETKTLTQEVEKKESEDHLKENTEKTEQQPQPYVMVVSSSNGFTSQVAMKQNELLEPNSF
sequence,measurement,setting,value
AAATGA,binding signal,[1],"1.23 fold enrichment (6-mer frequency, TF over GST control)"
same,binding signal,[2],"1.32 fold enrichment (6-mer frequency, TF over GST control)"
same,binding signal,[3],"1.26 fold enrichment (6-mer frequency, TF over GST control)"
same,binding signal,[4],"1.3 fold enrichment (6-mer frequency, TF over GST control)"
same,binding signal,[5],"1.26 fold enrichment (6-mer frequency, TF over GST control)"
same,binding signal,[6],"1.23 fold enrichment (6-mer frequency, TF over GST control)"
same,binding signal,[7],"1.45 fold enrichment (6-mer frequency, TF over GST control)"
same,binding signal,[8],"1.37 fold enrichment (6-mer frequency, TF over GST control)"
same,binding signal,[9],"1.26 fold enrichment (6-mer frequency, TF over GST control)"
same,binding signal,[10],"1.26 fold enrichment (6-mer frequency, TF over GST control)"
same,binding signal,[11],"1.32 fold enrichment (6-mer frequency, TF over GST control)"
same,binding signal,[12],"1.12 fold enrichment (6-mer frequency, TF over GST control)"
same,binding signal,[13],"1.54 fold enrichment (6-mer frequency, TF over GST control)"
same,binding signal,[14],"1.29 fold enrichment (6-mer frequency, TF over GST control)"
same,binding signal,[15],"1.29 fold enrichment (6-mer frequency, TF over GST control)"
same,binding signal,[16],"1.36 fold enrichment (6-mer frequency, TF over GST control)"
same,binding signal,[17],"1.41 fold enrichment (6-mer frequency, TF over GST control)"
same,binding signal,[18],"1.16 fold enrichment (6-mer frequency, TF over GST control)"
same,binding signal,[19],"1.29 fold enrichment (6-mer frequency, TF over GST control)"
